The structures appear in SMILES notation. Values joined by “and” are separate entries in the source; they are usually repeats but may differ in a detail not shown here. Equal entries are not always repeated. Inconclusive results are not listed. A structure can be active in one record and inactive in another. Active and inactive are the calls of the source. Rule for the calls, unless noted: active = hit-call score of the fitted dose curve at least 0.9, where 1 is the maximum; inactive = score below 0.9.

These results are taken from PubChem BioAssay (EPA / NIEHS).

The nature of assay [1]: ATG_NFI_CIS: Attagene CIS-FACTORIAL HepG2 Assay for human Nuclear Factor I (NFI) (AID 2282989). The settings on record: HepG2 cis-regulatory reporter, NFI response element transcription; actives raise or lower the signal. In a few lines:
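Multiplexed cis-reporter system in human HepG2 cells reports native TF activity as reporter mRNA induction 24 h post-dose. Fragments labelled with 6-FAM, HpaI-digested and resolved by capillary electrophoresis; activity fitted both directions versus DMSO.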

Assay [2] deals with Myc proto-oncogene protein (Homo sapiens) (UniProt P01106). The assay can be described thus: ATG_Myc_CIS: Attagene CIS-FACTORIAL HepG2 Assay for human Myelocytomatosis (Myc) Proto-Oncogene Transcription Factor (AID 2282990). Particulars: HepG2, Attagene cis-reporter transcription factor activity; actives raise or lower the signal. In a few lines: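 After 24 h chemical treatment of HepG2 cells carrying multiplexed cis-regulated reporter constructs, reporter transcripts quantified by RT-PCR and capillary electrophoresis of fluorescent fragments. Gain or loss fitted against DMSO baseline.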

Assay [3] in a line: ATG_NF_kB_CIS: Attagene CIS-FACTORIAL HepG2 Assay for human Nuclear Factor Kappa B (NF-kB) (AID 2282991). Particulars: HepG2 Attagene cis-factorial NF-kB reporter mRNA; actives raise or lower the signal. In a few lines: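 HepG2 cells transfected with cis-promoter-driven reporter units, so endogenous transcription factor activity is measured. Reporter mRNA quantified 24 h after dosing by RT-PCR and capillary electrophoresis, with bidirectional fitting against DMSO.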

Assay [4] is described as follows: ATG_NRF2_ARE_CIS: Attagene CIS-FACTORIAL HepG2 Assay for human Nuclear Factor Erythroid 2 Related Factor 2 (NFR2) response to Antioxidant Response Elements (ARE) (AID 2282992).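 For AC50: reporter mRNA level measured by RT-PCR and capillary electrophoresis fluorescence.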 The settings on record: HepG2 Attagene ARE/NRF2 reporter, transcription factor activity; actives raise or lower the signal. In a few lines: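 Cis-factorial assay: transfected HepG2 reporter library, 24 h dosing, mRNA readout via RT-PCR/CE; DMSO-referenced bidirectional analysis.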

The nature of assay [5]: ATG_Oct_MLP_CIS: Attagene CIS-FACTORIAL HepG2 Assay for human Octamer-Binding Transcription Factor (Oct) (AID 2282993). Particulars: HepG2 Attagene cis-factorial Oct reporter, mRNA; actives raise or lower the signal. In a few lines:
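After 24 h compound exposure, transfected HepG2 cells were lysed for total RNA; reporter-specific cDNA was PCR-amplified, fluorescently labelled and sized by capillary electrophoresis. Bidirectional curve fitting used DMSO as baseline.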

The target of assay [6] is Cellular tumor antigen p53 (Homo sapiens) (UniProt P04637). Kind of assay: ATG_p53_CIS: Attagene CIS-FACTORIAL HepG2 Assay for human p53 Transcription Factor (AID 2282994). Particulars: HepG2 p53 cis-element reporter, Attagene mRNA; actives raise or lower the signal. In a few lines:
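Using HepG2 hepatoma cells carrying cis-acting multiplexed reporters, mRNA induction is detected after a 24 h exposure. Gain- and loss-of-signal responses are fitted relative to DMSO-treated cells.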

Assay [7] is described as follows: BSK_3C_TissueFactor: BioMAP Diversity Plus: 3C Assay for Tissue Factor Biomarker Activity (AID 2282997). Particulars: BioMAP 3C HUVEC, tissue factor biomarker readout; actives raise or lower the signal. In a few lines:
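Primary human umbilical vein endothelial cells in the 3C system were exposed to test chemical for 24 h, then Tissue Factor measured by ELISA. Activity was fitted bidirectionally against DMSO as negative control and baseline.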

The nature of assay [8]: BSK_3C_uPAR: BioMAP Diversity Plus: 3C Assay for Urokinase-type plasminogen activator receptor (uPAR) Biomarker Activity (AID 2282998). Particulars: BioMAP 3C HUVEC, uPAR biomarker ELISA; actives raise or lower the signal. In a few lines:
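Values derive from bidirectional curve fitting relative to DMSO, which served as baseline of activity. uPAR was measured by ELISA in human umbilical vein endothelial primary cultures 24 h after compound addition.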
(An ELISA detects its analyte on a solid surface through an enzyme-linked reagent.)

Assay [9] in a line: BSK_3C_VCAM1: BioMAP Diversity Plus: 3C Assay for Vascular cell adhesion molecule 1 (VCAM1) Biomarker Activity (AID 2282999). The settings on record: BioMAP 3C HUVEC, VCAM1 ELISA, cytokine-stimulated; actives raise or lower the signal. In a few lines:
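Endothelial cells from human umbilical vein are treated with test chemical. At 24 h, VCAM-1 is measured by ELISA, and responses in either direction are fitted relative to DMSO.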

Assay [10] in a line: BSK_4H_Eotaxin3: BioMAP Diversity Plus: 4H Assay for Eotaxin 3 Biomarker Activity (AID 2283000).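 For outcome: CCL26 protein level quantified by ELISA in parallel with SRB cytotoxicity check.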 Particulars: primary human endothelial cells (HUVEC); actives raise or lower the signal. In a few lines:
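HUVEC, 24 h post-dose, ELISA for Eotaxin-3/CCL26. Gain or loss of signal fitted bidirectionally vs DMSO baseline.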

Assay [11] has as its target human Peroxisome Proliferator-activated Receptor alpha (PPARa), PPARA (gene 5465) (UniProt Q07869). Kind of assay: ATG_PPARa_TRANS: Attagene TRANS-FACTORIAL HepG2 Assay for human Peroxisome Proliferator-activated Receptor alpha (PPARa) (AID 2283001; active = hit-call score of the fitted dose curve at least 0.9, where 1 is the maximum;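 for AC50: potency for gain of reporter signal over DMSO so agonist or activator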). In a few lines:
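Reporter transcripts from GAL4-UAS units in transfected HepG2 were quantified 24 h after dosing. Detection used reverse transcription, PCR, fluorescent primer extension and capillary electrophoresis, with DMSO as baseline.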

In assay [12] the target is human Peroxisome Proliferator-activated Receptor delta (PPARd), PPARD (gene 5467) (UniProt Q03181). Kind of assay: ATG_PPARd_TRANS: Attagene TRANS-FACTORIAL HepG2 Assay for human Peroxisome Proliferator-activated Receptor delta (PPARd) (AID 2283002; active = hit-call score of the fitted dose curve at least 0.9, where 1 is the maximum). In a few lines:
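Read-out is induced reporter mRNA, quantified by RT-PCR with fluorescent labelling and capillary electrophoresis after 24 h dosing. Cells are HepG2 transiently carrying multiple GAL4-UAS reporter units driven by exogenous NR-GAL4 chimeras; DMSO serves as baseline.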

Read-out in assay [13]: Intercellular Adhesion Molecule 1 (ICAM1), ICAM1 (gene 3383)
The assay can be described thus: BSK_3C_ICAM1: BioMAP Diversity Plus: 3C Assay for Intercellular Adhesion Molecule 1 (ICAM1) Biomarker Activity (AID 2283003). The settings on record: primary human endothelial cells (HUVEC); actives raise or lower the signal. In a few lines:
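Human vascular endothelial primary cells, 3C conditions, 24 h treatment. ICAM-1 by ELISA.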

For assay [14], the target named is human Retinoic Acid Receptor beta (RARb), RARB (gene 5915) (UniProt P10826). The assay can be described thus: ATG_RARb_TRANS: Attagene TRANS-FACTORIAL HepG2 Assay for human Retinoic Acid Receptor beta (AID 2283004; active = hit-call score of the fitted dose curve at least 0.9, where 1 is the maximum). In a few lines:
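HepG2 cells transiently transfected with multiplexed GAL4-UAS reporter units expressing chimeric NR–Gal4 fusions; 24 h compound exposure. Reporter mRNA quantified by RT-PCR, 6-FAM labelling, HpaI digestion and capillary electrophoresis; gain-of-signal fitted against DMSO baseline.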

Assay [15] has as its target Retinoic acid receptor alpha (Homo sapiens) (UniProt P10276). Kind of assay: ATG_RARa_TRANS: Attagene TRANS-FACTORIAL HepG2 Assay for human Retinoic Acid Receptor alpha (RARa) (AID 2283005; active = hit-call score of the fitted dose curve at least 0.9, where 1 is the maximum). In a few lines: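 Reporter transcripts, measured by RT-PCR with fluorescent labeling and capillary electrophoresis after 24 h dosing, reflect activity of an exogenous human RARa–GAL4 fusion in transiently transfected HepG2. Fitted for increase relative to DMSO.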

For assay [16], the target named is Peroxisome proliferator-activated receptor gamma (Homo sapiens) (UniProt P37231). Kind of assay: ATG_PPARg_TRANS: Attagene TRANS-FACTORIAL HepG2 Assay for human Peroxisome Proliferator-activated Receptor-gamma (PPARg) (AID 2283007; active = hit-call score of the fitted dose curve at least 0.9, where 1 is the maximum). In a few lines:
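HepG2 cells are transiently transfected with GAL4-UAS reporter units driven by chimeric NR-Gal4 fusions and dosed for 24 h. Reporter mRNA is quantified by RT-PCR, 6-FAM labelling, HpaI digestion and capillary electrophoresis. Induction is scored against DMSO.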

In assay [17] the target is Nuclear receptor subfamily 1 group I member 2 (Homo sapiens) (UniProt O75469). Kind of assay: ATG_PXR_TRANS: Attagene TRANS-FACTORIAL HepG2 Assay for human Pregnane X Receptor (PXR) (AID 2283008; active = hit-call score of the fitted dose curve at least 0.9, where 1 is the maximum). In a few lines:
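Fluorescence intensity of FAM-labelled, HpaI-digested reporter amplicons, separated by capillary electrophoresis, quantifies induction. HepG2 cells with PXR-Gal4 trans-reporter system were exposed 24 h; DMSO defines baseline.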

Assay [18] deals with human Retinoic Acid Receptor gamma (RARg), RARG (gene 5916) (UniProt P13631). Kind of assay: ATG_RARg_TRANS: Attagene TRANS-FACTORIAL HepG2 Assay for human Retinoic Acid Receptor gamma (RARg) (AID 2283009; active = hit-call score of the fitted dose curve at least 0.9, where 1 is the maximum). In a few lines:
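HepG2, RARg-GAL4 TRANS system, 24 h exposure; reporter mRNA by RT-PCR + CE fluorescence; increase over DMSO.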

Assay [19] deals with human RAR-related Orphan Receptor beta (RORb), RORB (gene 6096) (UniProt Q92753). Kind of assay: ATG_RORb_TRANS: Attagene TRANS-FACTORIAL HepG2 Assay for human RAR-related Orphan Receptor beta (RORb) (AID 2283010; active = hit-call score of the fitted dose curve at least 0.9, where 1 is the maximum). In a few lines: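 In this TRANS-format test, human HepG2 cells express chimeric NR-Gal4 fusion proteins driving GAL4-UAS reporters. After 24 h dosing, reporter transcripts are measured by fluorescent RT-PCR/capillary electrophoresis, with DMSO as negative control.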

Assay [20] is described as follows: BSK_3C_Proliferation: Cell Proliferation Assessment in the BioMAP Diversity Plus: 3C Assay (AID 2283006).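 For AC50: potency may reflect either rise or fall in cell number versus DMSO.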 The settings on record: primary human endothelial cells (HUVEC). In a few lines: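 Proliferation of human vascular endothelial primary cells after 48 h dosing, quantified as SRB-stained protein at 560 nm relative to DMSO.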

Sequence of human Peroxisome Proliferator-activated Receptor delta (PPARd), PPARD (gene 5467) (Q03181 whole entry, looked up, the tested form may be a part): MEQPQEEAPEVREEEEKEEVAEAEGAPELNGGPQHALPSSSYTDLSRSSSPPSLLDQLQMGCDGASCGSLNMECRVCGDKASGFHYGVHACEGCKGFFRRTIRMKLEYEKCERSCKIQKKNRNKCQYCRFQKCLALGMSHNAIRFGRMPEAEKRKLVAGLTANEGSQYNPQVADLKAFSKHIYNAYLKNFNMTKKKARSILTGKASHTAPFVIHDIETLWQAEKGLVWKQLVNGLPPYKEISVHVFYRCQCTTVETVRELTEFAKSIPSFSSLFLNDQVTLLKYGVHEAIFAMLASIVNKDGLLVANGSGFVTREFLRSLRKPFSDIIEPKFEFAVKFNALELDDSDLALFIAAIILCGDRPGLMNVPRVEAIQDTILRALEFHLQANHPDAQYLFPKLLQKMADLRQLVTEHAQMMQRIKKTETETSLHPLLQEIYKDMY
Sequence of Retinoic acid receptor alpha (Homo sapiens) (P10276 whole entry, looked up, the tested form may be a part): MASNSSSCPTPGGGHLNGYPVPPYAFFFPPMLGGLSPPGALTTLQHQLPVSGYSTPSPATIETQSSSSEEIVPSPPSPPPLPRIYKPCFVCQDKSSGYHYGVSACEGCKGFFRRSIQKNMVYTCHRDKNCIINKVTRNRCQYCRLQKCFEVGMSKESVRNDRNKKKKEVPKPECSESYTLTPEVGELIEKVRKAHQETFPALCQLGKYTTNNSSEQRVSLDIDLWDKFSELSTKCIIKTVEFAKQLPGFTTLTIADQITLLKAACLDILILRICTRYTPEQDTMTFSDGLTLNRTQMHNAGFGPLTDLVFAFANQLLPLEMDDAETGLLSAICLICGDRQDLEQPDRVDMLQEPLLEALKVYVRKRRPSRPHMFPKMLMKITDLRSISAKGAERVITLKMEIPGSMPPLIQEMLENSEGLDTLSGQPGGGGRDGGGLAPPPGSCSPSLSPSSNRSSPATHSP
Sequence of human RAR-related Orphan Receptor beta (RORb), RORB (gene 6096) (Q92753 whole entry, looked up, the tested form may be a part): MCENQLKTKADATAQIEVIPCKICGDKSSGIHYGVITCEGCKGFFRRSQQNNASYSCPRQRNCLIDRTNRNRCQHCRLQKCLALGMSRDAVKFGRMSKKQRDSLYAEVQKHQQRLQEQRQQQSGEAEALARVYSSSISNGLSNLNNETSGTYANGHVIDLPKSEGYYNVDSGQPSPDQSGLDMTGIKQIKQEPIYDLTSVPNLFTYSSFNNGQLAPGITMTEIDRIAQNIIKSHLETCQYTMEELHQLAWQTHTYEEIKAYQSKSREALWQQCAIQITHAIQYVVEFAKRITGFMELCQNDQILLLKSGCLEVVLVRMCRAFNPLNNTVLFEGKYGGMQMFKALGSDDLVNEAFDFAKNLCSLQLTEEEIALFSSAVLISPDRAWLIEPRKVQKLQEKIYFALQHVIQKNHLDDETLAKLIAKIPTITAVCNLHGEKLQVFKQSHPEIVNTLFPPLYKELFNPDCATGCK
Sequence of Myc proto-oncogene protein (Homo sapiens) (P01106 whole entry, looked up, the tested form may be a part): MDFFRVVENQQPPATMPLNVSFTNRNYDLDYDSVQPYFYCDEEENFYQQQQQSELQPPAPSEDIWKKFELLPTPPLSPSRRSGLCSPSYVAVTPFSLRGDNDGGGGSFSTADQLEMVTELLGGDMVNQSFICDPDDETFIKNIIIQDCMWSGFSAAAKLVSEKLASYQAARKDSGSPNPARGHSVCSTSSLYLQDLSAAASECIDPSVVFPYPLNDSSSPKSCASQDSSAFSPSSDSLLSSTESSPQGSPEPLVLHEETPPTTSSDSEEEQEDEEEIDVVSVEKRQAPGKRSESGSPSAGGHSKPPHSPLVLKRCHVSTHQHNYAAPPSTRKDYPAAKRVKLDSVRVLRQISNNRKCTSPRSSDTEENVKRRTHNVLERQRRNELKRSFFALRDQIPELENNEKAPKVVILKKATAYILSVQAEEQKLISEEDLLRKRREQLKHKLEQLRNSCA
Sequence of human Peroxisome Proliferator-activated Receptor alpha (PPARa), PPARA (gene 5465) (Q07869 whole entry, looked up, the tested form may be a part): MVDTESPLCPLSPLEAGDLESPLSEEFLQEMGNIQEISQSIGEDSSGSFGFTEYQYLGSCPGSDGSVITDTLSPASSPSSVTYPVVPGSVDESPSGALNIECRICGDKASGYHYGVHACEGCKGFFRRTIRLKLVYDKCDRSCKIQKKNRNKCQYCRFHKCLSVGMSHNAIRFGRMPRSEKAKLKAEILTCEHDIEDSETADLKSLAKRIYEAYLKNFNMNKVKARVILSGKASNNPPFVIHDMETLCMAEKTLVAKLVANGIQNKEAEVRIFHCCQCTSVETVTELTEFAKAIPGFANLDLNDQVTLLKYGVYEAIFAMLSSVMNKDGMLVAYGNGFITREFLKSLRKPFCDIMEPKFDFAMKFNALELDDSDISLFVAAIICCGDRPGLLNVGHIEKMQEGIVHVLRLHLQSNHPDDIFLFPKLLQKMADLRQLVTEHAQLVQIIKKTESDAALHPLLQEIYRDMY
Sequence of Nuclear receptor subfamily 1 group I member 2 (Homo sapiens) (O75469 whole entry, looked up, the tested form may be a part): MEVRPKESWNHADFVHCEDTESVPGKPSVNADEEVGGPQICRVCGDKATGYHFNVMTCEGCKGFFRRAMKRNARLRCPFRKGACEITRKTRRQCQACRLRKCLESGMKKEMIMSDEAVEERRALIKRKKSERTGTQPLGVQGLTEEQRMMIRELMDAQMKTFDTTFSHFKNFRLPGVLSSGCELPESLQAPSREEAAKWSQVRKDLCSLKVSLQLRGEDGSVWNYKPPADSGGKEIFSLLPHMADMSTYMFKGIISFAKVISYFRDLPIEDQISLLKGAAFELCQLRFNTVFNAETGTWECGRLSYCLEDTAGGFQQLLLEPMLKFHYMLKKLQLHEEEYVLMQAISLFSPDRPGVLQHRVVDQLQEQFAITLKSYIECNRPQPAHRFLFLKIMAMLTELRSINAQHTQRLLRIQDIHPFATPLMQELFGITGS
Sequence of human Retinoic Acid Receptor gamma (RARg), RARG (gene 5916) (P13631 whole entry, looked up, the tested form may be a part): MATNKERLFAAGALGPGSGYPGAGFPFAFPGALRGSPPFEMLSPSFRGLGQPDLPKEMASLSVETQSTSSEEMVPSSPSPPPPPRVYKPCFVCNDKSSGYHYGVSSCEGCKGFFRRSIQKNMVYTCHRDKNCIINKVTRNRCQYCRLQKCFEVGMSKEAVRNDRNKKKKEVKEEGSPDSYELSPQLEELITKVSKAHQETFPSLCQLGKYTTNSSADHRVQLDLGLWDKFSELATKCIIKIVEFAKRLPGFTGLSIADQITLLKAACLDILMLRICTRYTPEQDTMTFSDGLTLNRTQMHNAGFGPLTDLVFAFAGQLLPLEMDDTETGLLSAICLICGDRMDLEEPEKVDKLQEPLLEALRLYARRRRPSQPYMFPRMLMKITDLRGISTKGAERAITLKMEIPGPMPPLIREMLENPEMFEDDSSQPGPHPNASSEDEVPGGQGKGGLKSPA
Sequence of Peroxisome proliferator-activated receptor gamma (Homo sapiens) (P37231 whole entry, looked up, the tested form may be a part): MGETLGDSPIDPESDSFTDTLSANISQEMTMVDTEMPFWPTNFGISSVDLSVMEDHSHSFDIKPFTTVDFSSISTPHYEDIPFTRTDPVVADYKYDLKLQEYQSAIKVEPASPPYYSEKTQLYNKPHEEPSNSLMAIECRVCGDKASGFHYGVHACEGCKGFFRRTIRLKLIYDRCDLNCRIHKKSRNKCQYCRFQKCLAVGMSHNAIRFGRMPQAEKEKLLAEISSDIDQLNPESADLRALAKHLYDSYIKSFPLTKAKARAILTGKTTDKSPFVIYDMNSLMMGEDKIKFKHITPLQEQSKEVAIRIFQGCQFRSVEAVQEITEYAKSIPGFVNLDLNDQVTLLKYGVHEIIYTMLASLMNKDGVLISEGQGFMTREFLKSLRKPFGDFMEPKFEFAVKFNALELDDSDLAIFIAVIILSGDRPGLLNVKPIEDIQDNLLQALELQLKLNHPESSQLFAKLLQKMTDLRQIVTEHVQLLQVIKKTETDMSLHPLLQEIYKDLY
Sequence of Cellular tumor antigen p53 (Homo sapiens) (P04637 whole entry, looked up): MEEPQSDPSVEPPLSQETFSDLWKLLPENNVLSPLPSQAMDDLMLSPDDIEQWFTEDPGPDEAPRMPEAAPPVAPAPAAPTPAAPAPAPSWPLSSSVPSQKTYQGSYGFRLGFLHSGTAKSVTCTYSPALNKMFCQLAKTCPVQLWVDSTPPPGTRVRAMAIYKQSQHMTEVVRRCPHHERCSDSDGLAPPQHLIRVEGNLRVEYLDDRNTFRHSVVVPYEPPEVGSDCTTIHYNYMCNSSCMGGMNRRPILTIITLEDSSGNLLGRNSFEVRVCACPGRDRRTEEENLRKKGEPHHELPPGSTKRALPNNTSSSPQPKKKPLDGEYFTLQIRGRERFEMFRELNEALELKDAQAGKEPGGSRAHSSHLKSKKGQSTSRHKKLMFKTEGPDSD
Sequence of human Retinoic Acid Receptor beta (RARb), RARB (gene 5915) (P10826 whole entry, looked up, the tested form may be a part): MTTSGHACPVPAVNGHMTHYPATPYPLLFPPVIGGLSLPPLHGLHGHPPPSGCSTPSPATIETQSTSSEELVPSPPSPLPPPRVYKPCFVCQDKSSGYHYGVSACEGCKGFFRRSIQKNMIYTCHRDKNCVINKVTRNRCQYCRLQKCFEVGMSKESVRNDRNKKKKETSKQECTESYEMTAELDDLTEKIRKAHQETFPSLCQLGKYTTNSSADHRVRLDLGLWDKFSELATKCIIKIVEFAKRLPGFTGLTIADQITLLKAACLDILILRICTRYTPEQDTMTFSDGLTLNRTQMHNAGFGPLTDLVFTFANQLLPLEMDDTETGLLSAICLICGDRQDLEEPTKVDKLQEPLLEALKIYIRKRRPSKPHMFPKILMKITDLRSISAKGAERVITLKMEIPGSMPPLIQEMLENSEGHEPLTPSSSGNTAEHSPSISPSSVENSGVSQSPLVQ

In general, AC50 refers to the midpoint of the concentration-response curve, whichever way the signal moves. Take `CC(C)(c1ccccc1)c1ccc(O)cc1`: the AC50 in assay [1] is 49.6 µM (active); in assay [2], 33.4 µM (active); in [3] it was 53.1 µM (active) and 50.4 µM (active); in assay [4] it was 33.4 µM (active) and 45.2 µM (active) and 22.5 µM (active); in assay [5], 54.7 µM (active) and 33.4 µM (active); in assay [6], 57 µM (active). In addition, the AC50 was 30.5 µM (active) in [7]; 31.1 µM (active) in [8]; 32.9 µM (active) in [9]; 35.3 µM (active) in assay [10]; 36.4 µM (active) in assay [13]; 18.3 µM (active) in [16]. Besides, in [17], the AC50 is 2.93 µM (active) [middle of 4 runs]. The result in [1], in assay [2], in assay [3], in assay [5], in assay [6] and in assay [11] was inactive. Moreover, the call in [12], in assay [14], in assay [15], in [16], in assay [18] and in assay [19] was inactive.

Consider `CC#Cc1cc(C)nc(Nc2ccccc2)n1`, for which the outcome in assay [1], in assay [2], in assay [3], in assay [5], in [6] and in assay [7] was inactive. The outcome in assay [8], in assay [9], in assay [10], in [12], in [13] and in [17] was inactive. Further, the AC50 in assay [4] was 56.5 µM (active); in assay [11], 0.606 µM (active); in [20], 17.9 µM (active); in assay [16] it was 6.26 µM (active).

On to `Sc1ccccc1`, for which the molecule was classed as inactive in assay [1], in assay [2], in [3], in [4], in assay [5] and in assay [7]. Besides, the result in assay [8], in assay [9], in assay [10], in assay [11], in assay [12] and in [13] was inactive. Also, the outcome in assay [20] and in assay [17] was inactive. Moreover, in assay [4], the AC50 is 66 µM (active).

In the case of `CCCCCCOC(=O)c1ccccc1C(=O)OCCCCCC`, the call in assay [1], in assay [2], in assay [3], in [5], in assay [6] and in assay [7] was inactive. Also, the result in assay [8], in assay [9], in assay [10], in assay [11], in [12] and in assay [13] was inactive. For the same molecule, the AC50 in [4] was 16.2 µM (active); in assay [20], 14.6 µM (active); in assay [16] it was 12.9 µM (active); in assay [17], 4.17 µM (active).

Take `CCC(C)(c1ccc(O)cc1)c1ccc(O)cc1`: the AC50 in assay [1] was 53 µM (active); in assay [3], 44.8 µM (active); in assay [4], 20 µM (active) and 15.3 µM (active) and 9.27 µM (active); in assay [5], 53 µM (active) and 45.7 µM (active) and 9.52 µM (active); in assay [6] it was 53.6 µM (active) and 33.4 µM (active) and 45.8 µM (active); in assay [8], 32.8 µM (active). Also, the AC50 in assay [20] was 26.8 µM (active); in assay [16], 46.1 µM (active); in assay [17], 2.52 µM (active) [middle of 4 runs]. The outcome in [1], in assay [2], in assay [3], in assay [4], in assay [5] and in assay [6] was inactive. For the same molecule, the outcome in [7], in [9], in [10], in [11], in [13] and in [16] was inactive. For the same molecule, the molecule was called inactive in assay [19].
